The nature of assay [1]: BSK_CASM3C_SRB: Viability Assessment in the BioMAP Diversity Plus: CASM3C Assay (AID 2283050).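 Note: total protein by SRB staining as cytotoxicity measure in parallel cultures; cells exposed to compound for 24 h.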 Particulars: primary human coronary artery smooth muscle cells.
Read-out in assay [2]: Thrombomodulin, THBD (gene 7056)
Nature of the assay: BSK_CASM3C_Thrombomodulin: BioMAP Diversity Plus: CASM3C Assay for Thrombomodulin Biomarker Activity (AID 2283051).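 Note: thrombomodulin protein level measured by ELISA 24 h after dosing.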 Particulars: primary human coronary artery smooth muscle cells; actives raise or lower the signal.

Read-out in assay [3]: Tissue Factor, F3 (gene 2152)
Nature of the assay: BSK_CASM3C_TissueFactor: BioMAP Diversity Plus: CASM3C Assay for Tissue Factor Biomarker Activity (AID 2283052).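 Note: cell surface tissue factor protein level read by ELISA.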 Particulars: primary human coronary artery smooth muscle cells; actives raise or lower the signal.

Read-out in assay [4]: Interferon-gamma inducible Protein 10 (IP10), CXCL10 (gene 3627)
Nature of the assay: BSK_hDFCGF_IP10: BioMAP Diversity Plus: hDFCGF Assay for Interferon-gamma inducible Protein 10 (IP10) Biomarker Activity (AID 2283053). As to conditions: primary human foreskin fibroblasts; actives raise or lower the signal. The method in brief: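 Chemical-treated human skin fibroblasts (primary) were sampled at 24 h for IP-10 by ELISA. Both increases and decreases relative to DMSO were scored.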

Read-out in assay [5]: Urokinase-type plasminogen activator receptor (uPAR), PLAUR (gene 5329)
Nature of the assay: BSK_CASM3C_uPAR: BioMAP Diversity Plus: CASM3C Assay for Urokinase-type plasminogen activator receptor (uPAR) Biomarker Activity (AID 2283054).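 Note: cell-surface uPAR protein level quantified by ELISA.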 As to conditions: primary human coronary artery smooth muscle cells; actives raise or lower the signal.

Read-out in assay [6]: Vascular cell adhesion molecule 1 (VCAM1), VCAM1 (gene 7412)
Nature of the assay: BSK_CASM3C_VCAM1: BioMAP Diversity Plus: CASM3C Assay for Vascular cell adhesion molecule 1 (VCAM1) Biomarker Activity (AID 2283055).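 Note: VCAM-1 protein level quantified by ELISA on the cells.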 As to conditions: primary human coronary artery smooth muscle cells; actives raise or lower the signal.

Read-out in assay [7]: Epidermal growth factor receptor (EGFR), EGFR (gene 1956)
The experiment in a line: BSK_hDFCGF_EGFR: BioMAP Diversity Plus: hDFCGF Assay for Epidermal growth factor receptor (EGFR) Biomarker Activity (AID 2283057). Particulars: primary human foreskin fibroblasts; actives raise or lower the signal. The method in brief:
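Cell-based multiplexed assay in primary human foreskin fibroblasts. EGFR is read by ELISA 24 h after treatment and compared with DMSO controls.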

Read-out in assay [8]: Interleukin-8 (IL8), CXCL8 (gene 3576)
Nature of the assay: BSK_hDFCGF_IL8: BioMAP Diversity Plus: hDFCGF Assay for Interleukin-8 (IL8) Biomarker Activity (AID 2283058). As to conditions: primary human foreskin fibroblasts; actives raise or lower the signal. The method, boiled down: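 Cells used are human skin primary fibroblasts. Chemical is added, cultures run 24 h, then IL-8 is quantified by ELISA, and gain or loss versus DMSO control is fitted in both directions.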

Read-out in assay [9]: Macrophage colony-stimulating factor (MCSF), CSF1 (gene 1435)
The experiment in a line: BSK_hDFCGF_MCSF: BioMAP Diversity Plus: hDFCGF Assay for Macrophage colony-stimulating factor (MCSF) Biomarker Activity (AID 2283060). As to conditions: primary human foreskin fibroblasts; actives raise or lower the signal. The method, boiled down: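 Primary human foreskin fibroblasts dosed with chemical; 24 h later, M-CSF quantified by ELISA; curves fitted in both directions vs DMSO negative control.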

Assay [10] can be described thus: BSK_hDFCGF_SRB: Viability Assessment in the BioMAP Diversity Plus: hDFCGF Assay (AID 2283061).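 Note: cells exposed to compound for 24 h before the read.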 As to conditions: primary human foreskin fibroblasts. The method in brief: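 Readout is SRB absorbance at 560 nm, reflecting total protein in parallel cultures of human foreskin fibroblasts harvested 24 h after chemical dosing. Activity was fitted bidirectionally relative to DMSO.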

Read-out in assay [11]: TIMP metallopeptidase inhibitor 1 (TIMP1), TIMP1 (gene 7076)
The experiment in a line: BSK_hDFCGF_TIMP1: BioMAP Diversity Plus: hDFCGF Assay for TIMP metallopeptidase inhibitor 1 (TIMP1) Biomarker Activity (AID 2283062). Particulars: primary human foreskin fibroblasts; actives raise or lower the signal. The method in brief: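 Human skin fibroblasts (primary), hDFCGF system; compound exposure 24 h; TIMP-1 by ELISA; bidirectional fit vs DMSO negative control; overt cytotoxicity by SRB in parallel wells.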

Read-out in assay [12]: Monokine induced gamma interferon (MIG), CXCL9 (gene 4283)
Nature of the assay: BSK_hDFCGF_MIG: BioMAP Diversity Plus: hDFCGF Assay for Monokine induced gamma interferon (MIG) Biomarker Activity (AID 2283063). Particulars: primary human foreskin fibroblasts; actives raise or lower the signal. The method, boiled down:
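Chemicals were added to primary human foreskin fibroblast cultures, which were sampled 24 h later. MIG levels were then quantified by ELISA and responses fitted in both directions relative to DMSO.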

Read-out in assay [13]: Matrix Metallopeptidase 1 (MMP1), MMP1 (gene 4312)
Nature of the assay: BSK_hDFCGF_MMP1: BioMAP Diversity Plus: hDFCGF Assay for Matrix Metallopeptidase 1 (MMP1) Biomarker Activity (AID 2283064). As to conditions: primary human foreskin fibroblasts; actives raise or lower the signal. The method in brief:
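ELISA read-out of MMP1 from human foreskin fibroblasts (primary skin cells), 24 h post-dose. Gain or loss of signal was fitted bidirectionally versus DMSO negative control; cytotoxicity was checked by SRB in parallel cultures.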

Read-out in assay [14]: Vascular cell adhesion molecule 1 (VCAM1), VCAM1 (gene 7412)
Nature of the assay: BSK_hDFCGF_VCAM1: BioMAP Diversity Plus: hDFCGF Assay for Vascular cell adhesion molecule 1 (VCAM1) Biomarker Activity (AID 2283065).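 For AC50: VCAM-1 protein level quantified by ELISA after 24 h chemical exposure.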 As to conditions: primary human foreskin fibroblasts; actives raise or lower the signal. The method in brief:
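Human foreskin fibroblast primary cells, chemical exposure 24 h; VCAM-1 by ELISA; bidirectional fit, DMSO = negative control/baseline.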

Read-out in assay [15]: Plasminogen activator inhibitor-1 (PAI1), SERPINE1 (gene 5054)
The experiment in a line: BSK_hDFCGF_PAI1: BioMAP Diversity Plus: hDFCGF Assay for Plasminogen activator inhibitor-1 (PAI1) Biomarker Activity (AID 2283066). As to conditions: primary human foreskin fibroblasts; actives raise or lower the signal. The method in brief:
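Human skin fibroblast cultures receive chemical for 24 h before PAI-1 is measured by ELISA; signal changes are fitted bidirectionally against DMSO-treated wells.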

Read-out in assay [16]: Intercellular Adhesion Molecule 1 (ICAM1), ICAM1 (gene 3383)
Nature of the assay: BSK_KF3CT_ICAM1: BioMAP Diversity Plus: KF3CT Assay for Intercellular Adhesion Molecule 1 (ICAM1) Biomarker Activity (AID 2283067). Particulars: primary human keratinocytes with fibroblasts; actives raise or lower the signal. The method, boiled down: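 ICAM-1 levels are measured by ELISA 24 h after dosing a primary human co-culture of keratinocytes and foreskin fibroblasts. Activity in either direction is fitted relative to DMSO vehicle.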

Read-out in assay [17]: Interferon-gamma inducible Protein 10 (IP10), CXCL10 (gene 3627)
The experiment in a line: BSK_KF3CT_IP10: BioMAP Diversity Plus: KF3CT Assay for Interferon-gamma inducible Protein 10 (IP10) Biomarker Activity (AID 2283068). As to conditions: primary human keratinocytes with fibroblasts; actives raise or lower the signal. The method in brief: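 Signal is secreted/surface IP-10 by ELISA in a human primary skin co-culture of keratinocytes and foreskin fibroblasts, taken 24 h post-dosing; DMSO served as negative control.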

The nature of assay [18]: BSK_KF3CT_SRB: Viability Assessment in the BioMAP Diversity Plus: KF3CT Assay (AID 2283069).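 Note: total protein by sulforhodamine B staining as a cytotoxicity measure; read 24 h after compound addition; fitted for both signal gain and loss against DMSO baseline.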 As to conditions: primary human keratinocytes with fibroblasts. The method, boiled down:
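SRB read-out at 560 nm (0.1% stain, TCA-fixed cells) gauges overt cytotoxicity in a human skin keratinocyte–fibroblast co-culture 24 h post-dosing. Signal change was fitted bidirectionally relative to DMSO control.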

A short description of assay [19]: BSK_hDFCGF_Proliferation: Cell Proliferation Assessment in the BioMAP Diversity Plus: hDFCGF Assay (AID 2283059).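 Note: curves fitted for both rise and fall of signal versus DMSO baseline.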 Particulars: primary human foreskin fibroblasts. The method, boiled down: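 This proliferation readout used SRB total-protein staining of human foreskin fibroblasts […], normalized to DMSO with bidirectional curve fitting.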

Active and inactive are the calls of the source. Rule for the calls: active = hit-call score of the fitted dose curve at least 0.9, where 1 is the maximum; inactive = score below 0.9.

A word on the AC50: it is the concentration giving half of the maximal activity seen. On to `CCOP(=S)(OCC)Oc1ccc2c(C)c(Cl)c(=O)oc2c1`, for which the outcome in assay [1], in assay [2], in assay [3], in [5], in assay [6] and in [7] was inactive. Moreover, the outcome in [8], in assay [10], in assay [11], in [12], in assay [15] and in assay [16] was inactive. Further, the result in [17] and in [18] was inactive. Also, the AC50 in [4] is 27.9 µM (active); in [9], 13.6 µM (active); in assay [13], 5.06 µM (active); in assay [14], 31.3 µM (active).
On to `N#CSCSC#N`, for which the AC50 was 14.6 µM (active) in [1]; 31.3 µM (active) in assay [2]; 1.09 µM (active) in [4]; 30.6 µM (active) in [5]; 19.3 µM (active) in assay [6]; 1.68 µM (active) in [7]. The AC50 is 0.225 µM (active) in assay [19]; 1.93 µM (active) in assay [9]; 0.66 µM (active) in assay [10]; 1.78 µM (active) in assay [12]; 3.17 µM (active) in assay [13]; 1.71 µM (active) in assay [14]. The AC50 is 2.32 µM (active) in assay [15], 5.57 µM (active) in assay [16], 8.38 µM (active) in [17] and 4.78 µM (active) in assay [18]. The result in [3] and in assay [11] was inactive.
As to `CCOP(=O)(OCC)Oc1cc(C)nc(C(C)C)n1`, the result in assay [1], in [2], in assay [3], in [4], in assay [5] and in [6] was inactive. Further, the outcome in assay [7], in assay [10], in assay [12], in assay [14], in assay [16] and in assay [17] was inactive. The result in assay [18] was inactive. The AC50 in [19] was 25.9 µM (active); in [9], 34.3 µM (active); in [11] it was 14.9 µM (active); in assay [13], 20 µM (active); in assay [15] it was 7.42 µM (active).
As for `CON=C(C(=O)OC)c1ccccc1CON=C(C)c1cccc(C(F)(F)F)c1`, the outcome in [1], in [2], in [3], in assay [4], in assay [5] and in [9] was inactive. The result in assay [12], in [14], in [16] and in [18] was inactive. Besides, the AC50 was 8.45 µM (active) in [6]; 2.78 µM (active) in assay [7]; 2.77 µM (active) in [19]; 4.21 µM (active) in assay [10]; 5.26 µM (active) in assay [11]; 2.74 µM (active) in assay [13]. For the same compound, the AC50 in assay [15] was 4 µM (active); in assay [17], 18 µM (active).
`CCCCOC(=O)[C@@H](C)Oc1ccc(Oc2ccc(C#N)cc2F)cc1`: the outcome in [1], in assay [2], in assay [3], in [4], in [5] and in assay [6] was inactive. In addition, the outcome in assay [7], in [19], in assay [9], in [10], in [11] and in [12] was inactive. The outcome in assay [13], in assay [14], in [15], in [16], in [17] and in [18] was inactive.

The values above are taken from PubChem BioAssay (EPA / NIEHS).
